Measurements published in PMC12820563, “FoxP3 forms a head-to-head dimer in vivo and stabilizes its multimerization on adjacent microsatellites”.
Over roughly 16,000 sequences, “rpm ratio (pull-down/input)” has its median near 0.94; the highest 2% begin near 1.7. The entries come from a sample that favours the highest values as a whole.

target: T1, MBP-FoxP1dN (Mus musculus, UniProt P58462 326-579); assay: PD-seq (MBP pull-down with sequencing); 20 mM Tris-HCl pH 7.5, 100 mM NaCl, 1.5 mM MgCl2, 0.4 uM protein, 0.1 uM dsDNA library, 30 min, room temperature, amylose pull-down; high values mean tight binding; conditions: protein: recombinant; tags: His6-MBP; chain copies: 2; dsDNA, one strand shown
T1 sequence: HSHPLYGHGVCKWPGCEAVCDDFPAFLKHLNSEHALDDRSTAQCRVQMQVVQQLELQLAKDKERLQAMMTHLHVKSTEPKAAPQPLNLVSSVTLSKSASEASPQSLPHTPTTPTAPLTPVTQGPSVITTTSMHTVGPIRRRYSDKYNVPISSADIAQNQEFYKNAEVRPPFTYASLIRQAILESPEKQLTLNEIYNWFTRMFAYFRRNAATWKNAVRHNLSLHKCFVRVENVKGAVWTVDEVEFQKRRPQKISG
How it was run: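 A fragment of mouse FoxP3 or FoxP1 without its N-terminus, carrying a His6-MBP tag and produced in E. coli, was combined at 0.4 µM with a 0.1 µM degenerate double-stranded DNA library filled in with Klenow. The mixture sat for 30 min at room temperature in Tris pH 7.5 buffer containing NaCl and MgCl2. Protein–DNA complexes were captured on amylose resin, washed three times, and the DNA was freed with proteinase K, barcoded by PCR and sequenced on Illumina. Binding is expressed as reads-per-million enrichment of pull-down over input, with replicates pooled.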

Question: For “GATGATTGTTCTCCCAGCTGATGAATTATTAACATCGAGTAAACAAATTTTCCTAATCTTTCTGTTCAAGCGCCATCTAC”, which binding signal is on record?
Answer: The binding signal was 1.32 RPM ratio (pull-down/input).

Question: How did the binding signal turn out when “GATGATTGTTCTCCCAGCTGATGAATTTCCCACTTCGAGTAAACAAATTTTCCTAATCTTTCTGTTCAAGCGCCATCTAC” was run?
Answer: The binding signal was 0.889 RPM ratio (pull-down/input).

Question: With “GATGATTGTTCTCCCAGCTGATGAATTCTGAATATCGAGTAAACAAATTTTCCTAATCTTTCTGTTCAAGCGCCATCTAC” as the sequence, how does the binding signal read?
Answer: Its binding signal is 0.974 RPM ratio (pull-down/input).

Question: “GATGATTGTTCTCCCAGCTGATGAATTTTTTTCCTCGAGTAAACAAATTTTCCTAATCTTTCTGTTCAAGCGCCATCTAC” was tested. Which binding signal did it give?
Answer: The binding signal was 0.754 RPM ratio (pull-down/input).

Question: Which binding signal does the source give for “GATGATTGTTCTCCCAGCTGATGAATTATTCTTTTCGAGTAAACAAATTTTCCTAATCTTTCTGTTCAAGCGCCATCTAC” here?
Answer: Its binding signal is 1.17 RPM ratio (pull-down/input).

Question: Which binding signal does the source give for “GATGATTGTTCTCCCAGCTGATGAATTATCTACATCGAGTAAACAAATTTTCCTAATCTTTCTGTTCAAGCGCCATCTAC” here?
Answer: The binding signal was 1.12 RPM ratio (pull-down/input).

Question: How did the binding signal turn out when “GATGATTGTTCTCCCAGCTGATGAATTCTAAACATCGAGTAAACAAATTTTCCTAATCTTTCTGTTCAAGCGCCATCTAC” was run?
Answer: Its binding signal is 2.07 RPM ratio (pull-down/input).

Question: With “GATGATTGTTCTCCCAGCTGATGAATTGTTTGTCTCGAGTAAACAAATTTTCCTAATCTTTCTGTTCAAGCGCCATCTAC” as the sequence, how does the binding signal read?
Answer: Its binding signal is 2.6 RPM ratio (pull-down/input).

Question: How did the binding signal turn out when “GATGATTGTTCTCCCAGCTGATGAATTACATTCCTCGAGTAAACAAATTTTCCTAATCTTTCTGTTCAAGCGCCATCTAC” was run?
Answer: Its binding signal is 1.2 RPM ratio (pull-down/input).

Question: How did the binding signal turn out when “GATGATTGTTCTCCCAGCTGATGAATTGGATGTATCGAGTAAACAAATTTTCCTAATCTTTCTGTTCAAGCGCCATCTAC” was run?
Answer: The binding signal was 1.1 RPM ratio (pull-down/input).

Question: How did the binding signal turn out when “GATGATTGTTCTCCCAGCTGATGAATTGATGACATCGAGTAAACAAATTTTCCTAATCTTTCTGTTCAAGCGCCATCTAC” was run?
Answer: Its binding signal is 1.34 RPM ratio (pull-down/input).

Question: With “GATGATTGTTCTCCCAGCTGATGAATTCAAGATATCGAGTAAACAAATTTTCCTAATCTTTCTGTTCAAGCGCCATCTAC” as the sequence, how does the binding signal read?
Answer: Its binding signal is 0.908 RPM ratio (pull-down/input).

Question: “GATGATTGTTCTCCCAGCTGATGAATTTTTTGCGTCGAGTAAACAAATTTTCCTAATCTTTCTGTTCAAGCGCCATCTAC” was tested. Which binding signal did it give?
Answer: The binding signal was 1.1 RPM ratio (pull-down/input).

Question: How did the binding signal turn out when “GATGATTGTTCTCCCAGCTGATGAATTACAAATGTCGAGTAAACAAATTTTCCTAATCTTTCTGTTCAAGCGCCATCTAC” was run?
Answer: The binding signal was 1.44 RPM ratio (pull-down/input).

Question: Which binding signal does the source give for “GATGATTGTTCTCCCAGCTGATGAATTAATGTTGTCGAGTAAACAAATTTTCCTAATCTTTCTGTTCAAGCGCCATCTAC” here?
Answer: The binding signal was 2.64 RPM ratio (pull-down/input).

Question: “GATGATTGTTCTCCCAGCTGATGAATTGTATTTGTCGAGTAAACAAATTTTCCTAATCTTTCTGTTCAAGCGCCATCTAC” was tested. Which binding signal did it give?
Answer: Its binding signal is 2.5 RPM ratio (pull-down/input).

Question: Which binding signal does the source give for “GATGATTGTTCTCCCAGCTGATGAATTCCCCAGGTCGAGTAAACAAATTTTCCTAATCTTTCTGTTCAAGCGCCATCTAC” here?
Answer: The binding signal was 0.743 RPM ratio (pull-down/input).

Question: With “GATGATTGTTCTCCCAGCTGATGAATTTGATCCATCGAGTAAACAAATTTTCCTAATCTTTCTGTTCAAGCGCCATCTAC” as the sequence, how does the binding signal read?
Answer: The binding signal was 0.928 RPM ratio (pull-down/input).

Question: With “GATGATTGTTCTCCCAGCTGATGAATTACTTCATTCGAGTAAACAAATTTTCCTAATCTTTCTGTTCAAGCGCCATCTAC” as the sequence, how does the binding signal read?
Answer: The binding signal was 1.11 RPM ratio (pull-down/input).

Question: With “GATGATTGTTCTCCCAGCTGATGAATTATATCGATCGAGTAAACAAATTTTCCTAATCTTTCTGTTCAAGCGCCATCTAC” as the sequence, how does the binding signal read?
Answer: The binding signal was 0.956 RPM ratio (pull-down/input).

Question: How did the binding signal turn out when “GATGATTGTTCTCCCAGCTGATGAATTTTGATGGTCGAGTAAACAAATTTTCCTAATCTTTCTGTTCAAGCGCCATCTAC” was run?
Answer: The binding signal was 1.04 RPM ratio (pull-down/input).

Question: “GATGATTGTTCTCCCAGCTGATGAATTTCATAAATCGAGTAAACAAATTTTCCTAATCTTTCTGTTCAAGCGCCATCTAC” was tested. Which binding signal did it give?
Answer: Its binding signal is 1.05 RPM ratio (pull-down/input).

Question: For “GATGATTGTTCTCCCAGCTGATGAATTCTATTTGTCGAGTAAACAAATTTTCCTAATCTTTCTGTTCAAGCGCCATCTAC”, which binding signal is on record?
Answer: The binding signal was 2.3 RPM ratio (pull-down/input).

Question: For “GATGATTGTTCTCCCAGCTGATGAATTATGACAATCGAGTAAACAAATTTTCCTAATCTTTCTGTTCAAGCGCCATCTAC”, which binding signal is on record?
Answer: The binding signal was 1.38 RPM ratio (pull-down/input).

Question: “GATGATTGTTCTCCCAGCTGATGAATTTTCCCTATCGAGTAAACAAATTTTCCTAATCTTTCTGTTCAAGCGCCATCTAC” was tested. Which binding signal did it give?
Answer: Its binding signal is 0.937 RPM ratio (pull-down/input).

Question: For “GATGATTGTTCTCCCAGCTGATGAATTACACGCGTCGAGTAAACAAATTTTCCTAATCTTTCTGTTCAAGCGCCATCTAC”, which binding signal is on record?
Answer: Its binding signal is 1.18 RPM ratio (pull-down/input).

Question: With “GATGATTGTTCTCCCAGCTGATGAATTTGTTGTTTCGAGTAAACAAATTTTCCTAATCTTTCTGTTCAAGCGCCATCTAC” as the sequence, how does the binding signal read?
Answer: Its binding signal is 2.54 RPM ratio (pull-down/input).

Question: Which binding signal does the source give for “GATGATTGTTCTCCCAGCTGATGAATTCTAATTGTCGAGTAAACAAATTTTCCTAATCTTTCTGTTCAAGCGCCATCTAC” here?
Answer: The binding signal was 1.29 RPM ratio (pull-down/input).

Question: “GATGATTGTTCTCCCAGCTGATGAATTTCGAATCTCGAGTAAACAAATTTTCCTAATCTTTCTGTTCAAGCGCCATCTAC” was tested. Which binding signal did it give?
Answer: Its binding signal is 0.83 RPM ratio (pull-down/input).

Question: For “GATGATTGTTCTCCCAGCTGATGAATTTGTCTTCTCGAGTAAACAAATTTTCCTAATCTTTCTGTTCAAGCGCCATCTAC”, which binding signal is on record?
Answer: Its binding signal is 1.16 RPM ratio (pull-down/input).

Question: Which binding signal does the source give for “GATGATTGTTCTCCCAGCTGATGAATTTCAAAGTTCGAGTAAACAAATTTTCCTAATCTTTCTGTTCAAGCGCCATCTAC” here?
Answer: The binding signal was 0.792 RPM ratio (pull-down/input).

Question: For “GATGATTGTTCTCCCAGCTGATGAATTACAGTTGTCGAGTAAACAAATTTTCCTAATCTTTCTGTTCAAGCGCCATCTAC”, which binding signal is on record?
Answer: Its binding signal is 1.46 RPM ratio (pull-down/input).

Question: Which binding signal does the source give for “GATGATTGTTCTCCCAGCTGATGAATTTCTGCATTCGAGTAAACAAATTTTCCTAATCTTTCTGTTCAAGCGCCATCTAC” here?
Answer: The binding signal was 1.35 RPM ratio (pull-down/input).

Question: With “GATGATTGTTCTCCCAGCTGATGAATTATTGTATTCGAGTAAACAAATTTTCCTAATCTTTCTGTTCAAGCGCCATCTAC” as the sequence, how does the binding signal read?
Answer: The binding signal was 1.99 RPM ratio (pull-down/input).

Question: How did the binding signal turn out when “GATGATTGTTCTCCCAGCTGATGAATTATCTGAATCGAGTAAACAAATTTTCCTAATCTTTCTGTTCAAGCGCCATCTAC” was run?
Answer: The binding signal was 0.99 RPM ratio (pull-down/input).
